The record followed here is PubChem BioAssay (NCI).

The panel holds about 83,000 compounds, 20% with a hit somewhere; the sample as a whole holds those more often.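 How to read the values: 0–100, growth inhibition (40 = 60% inhibited); 0, no net growth; -100 to 0, cell death (-40 = 40% of starting cells died; -100 = all dead).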 Values without a mark were called inactive. Active and inactive are the calls of the source. The calls were made as follows: active = growth percent below 10; inactive = the rest.

For the experiment, the system named is HL-60(TB) leukemia. Description: NCI-60 one-dose screen, 48 h (100 = growth as untreated, 0 = no growth, -100 = all killed). The note with it: 10 µM unless noted.
`COc1cc(-c2nn(-c3ccc(NC(=O)c4ccc(Cl)c(Cl)c4)cc3)cc2-c2ccncc2)ccc1Cl`: the growth is 33.8%.

Turning to `CC(C)CCSc1nc(N)nc2nc[nH]c12`, the growth is 76.7%.

On to `CC(C)=CCC[C@](C)(O)[C@H]1CC[C@]2(C)[C@@H]1CC[C@@H]1[C@@]3(C)CC/C(=N/O)C(C)(C)[C@@H]3CC[C@]12C`, for which the growth was 5.25% [100 µM] (active).

In the case of `COc1ccc2c(c1)C(=O)/C(=C/c1cccc(OCC(=O)Nc3nc4c(s3)CCCC4)c1)O2`, the growth was -70.8% (active).

As to `CCCn1nc(-c2ccccc2)c2c(-c3ccccc3)onc2c1=O`, the growth was 69.6%.

Take `O=S(=O)(Nc1ccc(Cl)c(Cl)c1)c1ccc(-c2cnc(C3CC3)o2)cc1`: the growth is 18.6%.

With `CC(C)C/C(=N\NC(=O)c1ccncc1)c1cc(Cl)ccc1O`, the growth is -32.3% (active).

In the case of `CC(=O)[C@@H]1CC[C@]2(CO)CC[C@]3(C)[C@H](CC[C@@H]4[C@@]5(C)CCCNC(C)(C)[C@@H]5CC[C@]43C)[C@@H]12`, the growth is 136%.

With `N/C(=N\c1nc2ccccc2[nH]1)NC(=O)Cc1cccc2ccccc12`, the growth was 82.4%.

Take `CN1CCN(c2cnc(C(=O)Nc3cc(F)cc4cccnc34)cn2)CC1`: the growth was 6.72% (active).

For `CN1CCN(c2nc(-c3cccnc3)nc3sc4c(c23)CCCCCC4)CC1`, the growth is 87.2%.

For the molecule `O=C(CC(CC(=O)c1ccccc1)c1ccccn1)c1ccccc1`, the growth was 104%.

As for `CCOC(=O)NNc1[nH]c(-c2ccc(OC)cc2)cc1C#N`, the growth was -42.4% (active).

For `CCN(CC)c1ccc(C(=C2C=CC(=[N+](CC)Cc3cccc(S(=O)(=O)O)c3)C=C2)c2ccc(N(CC)Cc3cccc(S(=O)(=O)O)c3)cc2)cc1`, the growth is -22.2% (active).

`O=C(N/N=C/c1ccc(Cl)cc1)c1[nH]c2ccc(Cl)cc2c1-c1ccccc1`: the growth was 13%.

Turning to `CCCCCCCCCCCCSC1=CC(=O)C=CC1=O`, the growth is -32.3% (active).

With `O=c1[nH]c(Nc2ccc(S(=O)(=O)O)cc2)nc2nc(Nc3ccc(NC(=S)Nc4ccccc4)cc3)nc(-c3ccc(O)cc3O)c12`, the growth is 120%.

Consider `FC(F)(F)c1cn(CCN2CCOCC2)c2ncnc(Cl)c12`, for which the growth is -68.6% (active).

For the molecule `Cc1ccc(S(=O)(=O)N2CCC(C(=O)Nc3ccc(F)cc3F)CC2)cc1`, the growth was 88.2%.

`CC[C@H](C)[C@H](NC(=O)[C@H](CCCNC(=N)N)NC(=O)[C@H](Cc1c[nH]c2ccccc12)NC(=O)[C@@H](NC(=O)[C@H](CCCCN)NC(=O)[C@H](CCCCN)NC(=O)[C@@H](NC(=O)[C@@H](NC(=O)[C@@H](NC(=O)[C@H](CCCCN)NC(=O)[C@H](Cc1ccccc1)NC(=O)[C@H](CCCCN)NC(=O)[C@H](CCCCN)NC(=O)[C@H](Cc1ccccc1)NC(=O)[C@@H](NC(=O)[C@@H](N)CCCCN)[C@@H](C)CC)[C@@H](C)O)[C@@H](C)CC)[C@@H](C)CC)C(C)C)C(=O)N[C@@H](Cc1ccccc1)C(=O)NCC(=O)N[C@@H](CCCNC(=N)N)C(=O)N[C@@H](Cc1ccccc1)C(N)=O`: the growth was 14.9%.

For the molecule `COc1ccc(NC(=O)Cc2nc3nc4sc(C)c(C)c4c(=O)n3[nH]2)cc1`, the growth was 109%.

For the molecule `Cc1csc(N/N=C/c2ccncc2)n1`, the growth was 92.6%.

Turning to `Nc1ccc2cc3ccc(N)cc3nc2c1`, the growth is 110%.

On to `C#CC(=O)/C=C/CCCCCCC#CC(=O)CCC(=O)C#CCCCCCC/C=C/C(=O)C#C`, for which the growth was -70.1% (active).

For the molecule `CCc1nn2c(-c3cc(OC)c(OC)c(OC)c3)c(-c3cc(OC)c(OC)c(OC)c3)nc2s1`, the growth is 59.3%.

With `Cc1cc(O)c2cc3c(O)c(O)ccc3cc2c1`, the growth is 82.7%.

Consider `Cc1[nH]c(C(=O)Nc2nc3ccc(NC(=O)CCN)cc3s2)c(Cl)c1Cl`, for which the growth was 83.8%.

As for `CC/C(=C(/c1ccc(Cl)cc1)c1ccc(OCCN2CCCCCC2)cc1)c1ccccc1`, the growth was 49.9%.

For the molecule `CCN(CC)CCCOCCCNc1cc(OC)cc2cccnc12`, the growth is 107%.

With `C[n+]1ccc(CCc2c[nH]c3ccccc23)cc1`, the growth was 90.6%.

For `Cc1ccc(CCC(=O)Nc2ncc(Cc3cc(Cl)ccc3Cl)s2)o1`, the growth was -40.4% (active).

On to `NC(=O)C1(N2CCCCC2)CCN(CCCC(=O)c2ccc(F)cc2)CC1`, for which the growth is 9.84% (active).

On to `COc1ccc(/C(=C\c2ccc3c(c2)OCO3)C(=O)Nc2nc3ccc(F)cc3s2)cc1OC`, for which the growth is 93%.

`Cc1onc(-c2ccccc2Cl)c1C(=O)Cl`: the growth is 104%.

With `C#CCOc1ccc2ncnc(Nc3cccc(NC(=O)CCl)c3)c2c1`, the growth was 63.7%.

On to `C=C1C(=O)O[C@H]2[C@H]1CC/C(CNC(=O)/C=C/c1ccc(Br)cc1)=C\CC[C@@]1(C)O[C@@H]21`, for which the growth is -15.8% (active).

In the case of `O=C(N/N=C/c1c(Cl)cccc1Cl)c1ccccc1Nc1ccnc(C(F)(F)F)c1`, the growth is 96.5%.

For `O=C(Nc1ccccc1)Nc1ncnc2c1ncn2-c1ccc(Cl)cc1`, the growth was 95.3%.

As to `COc1cc(/C=C/C(=O)c2c(C)nc3ccccc3c2C)ccc1OCCCCOc1cc2c(cc1OC)C(=O)N1CCC[C@H]1C=N2`, the growth is -34.1% (active).

Turning to `Clc1nc(Cl)c2ncn(CC3(Cn4cnc5c(Cl)nc(Cl)nc54)COC3)c2n1`, the growth was -75.5% (active).
